# Screening results as filed in PubChem.
# Sampled rows, rich in hits. Any-hit rate of the full collection: about 19%.
# DT40 TDP1 no CPT: qHTS for Inhibitors of human tyrosyl-DNA phosphodiesterase 1 (TDP1): qHTS in cells in absence of CPT; Potency, µM (highest dose often 46.2 µM), without a hit: at the highest dose activity change, negative = growth inhibition, hits mostly inhibitors; DT40 Tdp1-/- hTDP1 cells, no CPT, ATP luminescence, 48 h; 15% of 420,000 active; also: potency is read from the fitted curve at half-maximal effect; nearly all actives have a fitted effect of over 55% in size
#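 Cells were dispensed at 400 per well, compounds added by pin tool, plates incubated ≥48 hr at 37 °C, then CellTiter-Glo added for 30 min at room temperature before luminescence reading. Line: DT40 Tdp1-/- complemented with hTDP1; camptothecin omitted.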
# HT1080 IDH1KD tx: kills HT-1080 cells with IDH1 knockdown. Potency, µM (highest dose often 46.1 µM), without a hit: top-dose activity, negative = toxicity, actives largely listed as cytotoxic. HT-1080 IDH1 knockdown viability, ATP luminescence, 48 h. 2% of 360,000 active;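 also: potency is read from the fitted curve at half-maximal effect; 0% = DMSO wells and -100% = cell-free medium wells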
#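 CellTiter-Glo luminescence after 48 h compound exposure at 37 degrees C of IDH1-knockdown HT-1080 cells in 5% FBS RPMI. %Activity scaled between DMSO wells and cell-free media wells, with curves fitted and assigned curve classes.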
# DT40 TDP1 CPT: growth inhibition of DT40 Tdp1-/-;hTDP1 cells with camptothecin (screen for TDP1 inhibitors); Potency, µM (series often up to 46.2 µM), inactives show top-dose activity change, negative = growth inhibition, usual class: inhibitors; 12% of 420,000 active; chicken DT40 Tdp1-/-;hTDP1 cells + 20 nM CPT, ATP luminescence, 48 h; AID 686979; also: potency is read from the fitted curve at half-maximal effect; nearly all actives have a fitted effect of over 55% in size
#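 Cell growth measured by CellTiter-Glo luminescence after a minimum 48 h, 37 C compound exposure with 20 nM CPT in Tdp1-knockout DT40 cells stably expressing hTDP1, seeded 400/well; qHTS titration format.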
# HT1080-NT tox: kills 2HG-producing HT-1080-NT fibrosarcoma cells; HT-1080-NT fibrosarcoma viability, CellTiter-Glo ATP luminescence, 48 h; Potency, µM (top dose mostly 46.1 µM), inactives show at the highest dose activity, negative = less viability, actives largely listed as cytotoxic; 1.6% of 360,000 active; AID 686970;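 also: NT is the 2HG producing partner of a matched IDH1 knockdown line; potency is read from the fitted curve at half-maximal effect; 0% = DMSO-treated cells and -100% = media-only wells without cells; nearly all actives have a fitted effect of over 55% in size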
#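 Fibrosarcoma NT cells, 750 per well in 5% FBS RPMI, were exposed to compound for 48 hours. Viability: CellTiter-Glo luminescence.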
# IL-1B inflam inh: inflammasome signaling inhibition, IL-1 beta readout. THP-1 LPS/ATP IL-1B secretion, AlphaLISA, 16 h; active compounds read low. activity change, % at 57.5 µM. 4.7% of 360,000 active. AID 743279; in the data active = activity change below about -50%; inconclusive = mostly about -30% to -49%
#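 Secreted IL-1B measured by AlphaLISA bead assay after 16 h compound exposure of THP-1 cells; compounds (final up to 57.5 uM) added 1 h before LPS (250 ng/mL) and ATP (1.25 mM) stimulation; lower signal means less secretion.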
# * hit, by the source's call; ? = inconclusive; . = no result given; ! = repeats disagree; [ ] = remark or other dose. Unless noted, calls follow the shape of the dose curve; as a rule, active = well fitted curve in the direction sought with a large enough effect; inconclusive = small, poorly fitted or top-dose-only effect, or another doubt; inactive = no such curve, though single readings can be large; an effect the other way counts as inactive or inconclusive. Unless noted, % is scaled to controls: 0 for no effect and ±100 for the full control effect.
SMILES,DT40 TDP1 no CPT,HT1080 IDH1KD tx,DT40 TDP1 CPT,HT1080-NT tox,IL-1B inflam inh
COc1ccc(CN2C(=O)c3ccccc3C2=O)cc1C(=O)N(C)CC(=O)Nc1ccc(F)cc1,-10%,4%,-4%,-2%,2
CC(/C=N\Nc1nnc2c(n1)[nH]c1c(C)cccc12)=C\c1ccco1,10µM*,?,9.2µM*,-13%,65
Cc1cccc(OCCC(=O)Nc2ccc(C)c(S(=O)(=O)N3CCOCC3)c2)c1,?,-16%,?,1%,-15
CCSc1ncc(/C=N/Nc2ccccc2)n1C,16µM*,-27%,23µM*,-24%,16
Cc1ccc(-n2ncc(C(=O)NCCc3ccsc3)c2C2CCN(C(=O)OC(C)(C)C)CC2)cc1C,16µM*,.,16µM*,.,.
Cn1c(CC(=O)Nc2ccccc2)c(Sc2ccccc2)c2ccccc21,-1%,-9%,-13%,-13%,49
O=C(CNCc1ccccc1Cl)Nc1cc(S(=O)(=O)N2CCOCC2)ccc1Cl,?,-16%,-25%,-1%,-11
CCCCNc1ncnc2oc(-c3ccco3)c(-c3ccco3)c12,6.3µM*,.,6.3µM*,.,.
COc1cc2ncnc(NCCc3ccccc3)c2cc1OC,9.2µM*,5%,13µM*,10%,0
CC(C)(C)c1ccc(C(=O)N2CCNCC2)cc1,-22%,-4%,-23%,-3%,-3
CC1CCN(Cc2c(C(=O)N3CCc4ccccc4C3)nc3ccc(Cl)cn23)CC1,?,-7%,21µM*,-8%,26
COc1ccc(C(=O)Cc2ccc(OC)c(OC)c2)cc1,-21%,-4%,-28%,-3%,0
CC(C)(C)C(=O)Nc1sc2c(c1C#N)CCN(Cc1ccccc1)C2,23µM*,-1%,?,-14%,-19
Cc1ccc2c(c1)N(C(=O)CCC(=O)NCC(C)c1ccccc1)CC(C)O2 (stereo not given),?,7%,?,17%,-6
O=C(Nc1nnc(N2CCCCCC2)s1)Nc1cc(F)ccc1F,?,.,-24%,.,.
CSCCC(NC(=O)COc1ccccc1)C(=O)N1CCN(c2ccccc2F)CC1 (stereo not given),23µM*,-1%,15µM*,9%,0
COc1ccc(CNC(=O)[C@@H](NC(=O)C2CCN(C(=O)[C@@H](N)CCSC)CC2)C(C)C)cc1,-2%,3%,3%,-4%,2
CN(C)N=Nc1ccc(/C=C2\C=Cc3ccccc32)cc1,?,.,14µM*,.,.
COc1cccc(CNC(=O)CCn2c(=O)c3cccn3c3ccc(F)cc32)c1OC,23µM*,.,?,.,.
Cc1ccc(C2CC(=O)NC(SCC(N)=O)=C2C#N)s1 (stereo not given),0%,9%,-15%,1%,-6
O=C(NCC(c1ccco1)N1CCCC1)c1ccc(Cl)c(S(=O)(=O)N2CCc3ccccc32)c1 (stereo not given),7.3µM*,?,8.2µM*,-25%,-55*
Cc1cc(NC(=O)c2cc(-c3ccc(C)c(C)c3)nc3ccccc23)no1,10µM*,-22%,12µM*,3%,15
CN(CC(=O)NCc1ccc(F)cc1)CC(=O)Nc1ccc(Cl)c(C(F)(F)F)c1,21µM*,?,23µM*,?,-69*
O=C(COC(=O)COc1ccccc1)NC1CCCc2ccccc21 (stereo not given),-14%,5%,-7%,8%,-2
Cn1ncc(Cl)c1C(=O)Nc1nc2ccc(Cl)cc2s1,23µM*,-3%,16µM*,-5%,17
SMILES,DT40 TDP1 no CPT,HT1080 IDH1KD tx,DT40 TDP1 CPT,HT1080-NT tox,IL-1B inflam inh
O=C(Cn1c(=S)[nH]c2ccccc2c1=O)NCCc1ccccc1,-4%,19%,5%,17%,24
Cc1ccccc1C(=O)Oc1cccc2c(O)cccc12,?,?,?,?,20
COc1ccc(/C=C/C(=O)NCc2ccccn2)cc1OC,-3%,-1%,-9%,2%,-73*
CCOC(=O)c1sc2nc(N3CCOCC3)c3c(c2c1N)CCCC3,-19%,8%,?,19%,-4
COc1cccc(C(=O)NCc2ccc(-c3nc4ccccc4s3)cc2)c1,18µM*,?,18µM*,-22%,6
COc1cc(OC)c(C=NNC(=S)NC23CC4CC(CC(C4)C2)C3)c(OC)c1,6.5µM*,0%,6.5µM*,-6%,12
S=c1[nH]nc(SCc2ccccc2)c2[nH]cnc12,4.6µM*,-8%,?,-9%,27
COc1ccc(-c2noc(C3CCCN(C(=O)c4ccc(F)cc4)C3)n2)cc1 (stereo not given),?,?,?,-13%,?
CCC1(CC)C(=O)N(C)C(=O)NC1=Nc1ccc(OC)cc1,2%,11%,7%,14%,6
COc1ccc(C(=O)Nc2ccc(C(=O)O)cc2NC(=O)c2ccc(OC)cc2)cc1,-5%,0%,-2%,-6%,0
Cc1noc(C)c1C(=O)Nc1nc(-c2ccc([N+](=O)[O-])cc2)cs1,?,-15%,?,-19%,14
CCN1C(=NCCCOC(C)C)N[C@@H](c2ccccc2)[C@H](C(=O)OC)[C@H]1C,?,1%,?,5%,12
Cc1ccc(NCCC(=O)c2ccccc2)cc1Cl,15µM*,-7%,10µM*,-11%,-4
Nc1c(C(=O)NCCN2CCOCC2)c2nc3ccccc3nc2n1-c1ccc2c(c1)OCO2,?,-23%,?,?,-59*
O=C1CSC(c2ccc([N+](=O)[O-])cc2)N1c1ccc(O)cc1 (stereo not given),-18%,-13%,-8%,-12%,-1
O=C(COC(=O)c1ccc(O)cc1)Nc1ccc(N2CCCCC2)cc1,21µM*,-3%,?,0%,5
NNC(=O)Nc1cccc(C(F)(F)F)c1,19%,13%,-7%,8%,17
COc1ccc(C(=O)NCc2cccnc2)cc1OC,-1%,13%,8%,6%,-12
CSc1cccc(NC(=O)C2CCCN(S(=O)(=O)c3ccc(F)cc3)C2)c1 (stereo not given),8.2µM*,?,10µM*,-30%,-15
Cc1cccc2cc(/C=N/NC(=O)c3ccccc3O)c(Cl)nc12,?,-21%,18µM*,0%,11
O=C(NCCN1CCOCC1)C1CCN(Cc2ccccc2O)CC1,-9%,3%,22%,-2%,-4
CC(C)(C)N(Cc1ccccc1)C(=O)c1ccc(Br)o1,?,6%,?,8%,-7
Cn1ccsc1=NC(=O)c1ccc(S(C)(=O)=O)c([N+](=O)[O-])c1,4.6µM*,?,4.6µM*,-16%,-110*
